# According to the supplement of paper PMC10849652:
# Of roughly 7,900 targets only a part is listed; those with a hit were picked by preference. About 0.6% of all pairs of compound and target were hits. Values without a mark were called inactive.
# Experiments:
# Experiment in all cases: log2 fold change, soluble protein after heating vs DMSO (PISA); higher = thermal stabilisation; K562 cells, 10 uM, 30 min; active = over 0.2 and 3.5 SD of the protein, either way, in both replicates (recomputed)
# bafetinib = compound: Cc1ccc(NC(=O)c2ccc(CN3CC[C@H](N(C)C)C3)c(C(F)(F)F)c2)cc1Nc1nccc(-c2cncnc2)n1 [bafetinib]
# Summary of the method: (§1)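 Soluble protein was defined as the supernatant after 21,000xg for 90 min. It came from K562 cells at 2×10^6 cells/mL given 10 μM compound for 30 min, heated in aliquots for 3 min across 48°C-58°C, pooled, and extracted in PBS with 0.5% NP-40 at 4°C, and was quantified by TMTpro 16plex LC-MS/MS with equalised channel sums. Thermal stability against control samples, from duplicates, is reported as log2 fold change.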
# [1] = compound: Cc1cccc(CC(=O)N2CCc3c2ccc(-c2cn(C)c4ncnc(N)c24)c3F)n1
# Summary of the method: as §1
# nilotinib = compound: Cc1cn(-c2cc(NC(=O)c3ccc(C)c(Nc4nccc(-c5cccnc5)n4)c3)cc(C(F)(F)F)c2)cn1 [nilotinib]
# Summary of the method: as §1
# [2] = compound: Cc1nc(Nc2n[nH]c3c2CN(C(=O)N[C@H](CN(C)C)c2ccccc2)C3(C)C)c2sccc2n1
# Summary of the method: as §1
# dasatinib = compound: Cc1nc(Nc2ncc(C(=O)Nc3c(C)cccc3Cl)s2)cc(N2CCN(CCO)CC2)n1 [dasatinib]
# Summary of the method: as §1
# [3] = compound: Cc1ncc(-c2ccnc(Nc3ccc(S(C)(=O)=O)cc3)n2)n1C(C)C
# Summary of the method: as §1
# [4] = compound: Cn1cc(-c2ccc3c(c2)CCN3C(=O)Cc2cccc(C(F)(F)F)c2)c2c(N)ncnc21
# Summary of the method: as §1
# [5] = compound: Cn1cc(-c2ccc3nnc(C(F)(F)c4ccc5ncccc5c4)n3n2)cn1
# Summary of the method: as §1
# tipifarnib = compound: Cn1cncc1[C@@](N)(c1ccc(Cl)cc1)c1ccc2c(c1)c(-c1cccc(Cl)c1)cc(=O)n2C [tipifarnib]
# Summary of the method: as §1
# mubritinib = compound: FC(F)(F)c1ccc(/C=C/c2nc(COc3ccc(CCCCn4ccnn4)cc3)co2)cc1 [mubritinib]
# Summary of the method: as §1
# Sequence of UniProt Q15075 (Q15075 whole entry, looked up): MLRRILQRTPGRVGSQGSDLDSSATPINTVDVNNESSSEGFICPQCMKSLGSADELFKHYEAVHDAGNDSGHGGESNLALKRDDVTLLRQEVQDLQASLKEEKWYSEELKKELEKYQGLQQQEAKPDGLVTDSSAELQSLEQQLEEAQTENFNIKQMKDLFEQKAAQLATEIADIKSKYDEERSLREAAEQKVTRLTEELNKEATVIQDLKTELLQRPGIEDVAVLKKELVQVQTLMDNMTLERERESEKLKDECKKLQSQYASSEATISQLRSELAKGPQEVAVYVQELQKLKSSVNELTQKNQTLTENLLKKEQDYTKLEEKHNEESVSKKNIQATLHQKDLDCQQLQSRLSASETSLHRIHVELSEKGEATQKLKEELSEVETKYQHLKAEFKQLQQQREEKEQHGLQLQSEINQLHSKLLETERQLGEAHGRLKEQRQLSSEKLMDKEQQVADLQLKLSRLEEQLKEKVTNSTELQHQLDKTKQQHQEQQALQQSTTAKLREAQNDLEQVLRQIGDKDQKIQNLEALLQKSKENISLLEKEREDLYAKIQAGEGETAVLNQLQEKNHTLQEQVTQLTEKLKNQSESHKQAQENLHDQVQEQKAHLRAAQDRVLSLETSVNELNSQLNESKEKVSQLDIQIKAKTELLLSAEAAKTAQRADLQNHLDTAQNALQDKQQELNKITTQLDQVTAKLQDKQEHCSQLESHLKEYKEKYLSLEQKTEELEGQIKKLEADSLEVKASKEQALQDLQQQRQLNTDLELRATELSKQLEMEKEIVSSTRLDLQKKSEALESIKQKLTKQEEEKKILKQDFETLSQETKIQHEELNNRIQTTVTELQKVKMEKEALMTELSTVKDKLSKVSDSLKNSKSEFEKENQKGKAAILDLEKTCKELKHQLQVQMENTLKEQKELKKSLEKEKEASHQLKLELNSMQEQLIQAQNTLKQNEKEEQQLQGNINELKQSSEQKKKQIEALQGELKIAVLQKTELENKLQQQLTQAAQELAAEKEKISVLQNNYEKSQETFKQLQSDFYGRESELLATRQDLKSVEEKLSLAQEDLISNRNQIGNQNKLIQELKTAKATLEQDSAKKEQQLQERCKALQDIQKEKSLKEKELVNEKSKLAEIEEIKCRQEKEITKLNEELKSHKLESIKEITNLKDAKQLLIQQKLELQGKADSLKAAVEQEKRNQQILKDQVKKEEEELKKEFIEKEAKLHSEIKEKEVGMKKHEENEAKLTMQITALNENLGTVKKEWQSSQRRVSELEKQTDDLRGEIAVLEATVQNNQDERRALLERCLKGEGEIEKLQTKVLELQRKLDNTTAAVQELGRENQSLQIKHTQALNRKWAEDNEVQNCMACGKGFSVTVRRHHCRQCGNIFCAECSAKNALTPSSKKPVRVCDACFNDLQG
# Sequence of UniProt Q9BU89 (Q9BU89 whole entry, looked up): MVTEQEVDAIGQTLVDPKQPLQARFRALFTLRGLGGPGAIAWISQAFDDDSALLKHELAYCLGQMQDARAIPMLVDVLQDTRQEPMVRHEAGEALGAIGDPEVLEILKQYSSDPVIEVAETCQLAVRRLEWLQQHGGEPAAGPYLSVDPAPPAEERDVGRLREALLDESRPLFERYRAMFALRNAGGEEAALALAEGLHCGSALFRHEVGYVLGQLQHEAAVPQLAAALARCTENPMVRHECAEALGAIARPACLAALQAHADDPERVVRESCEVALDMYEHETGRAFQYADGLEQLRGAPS
# Sequence of UniProt P17844 (P17844 whole entry, looked up): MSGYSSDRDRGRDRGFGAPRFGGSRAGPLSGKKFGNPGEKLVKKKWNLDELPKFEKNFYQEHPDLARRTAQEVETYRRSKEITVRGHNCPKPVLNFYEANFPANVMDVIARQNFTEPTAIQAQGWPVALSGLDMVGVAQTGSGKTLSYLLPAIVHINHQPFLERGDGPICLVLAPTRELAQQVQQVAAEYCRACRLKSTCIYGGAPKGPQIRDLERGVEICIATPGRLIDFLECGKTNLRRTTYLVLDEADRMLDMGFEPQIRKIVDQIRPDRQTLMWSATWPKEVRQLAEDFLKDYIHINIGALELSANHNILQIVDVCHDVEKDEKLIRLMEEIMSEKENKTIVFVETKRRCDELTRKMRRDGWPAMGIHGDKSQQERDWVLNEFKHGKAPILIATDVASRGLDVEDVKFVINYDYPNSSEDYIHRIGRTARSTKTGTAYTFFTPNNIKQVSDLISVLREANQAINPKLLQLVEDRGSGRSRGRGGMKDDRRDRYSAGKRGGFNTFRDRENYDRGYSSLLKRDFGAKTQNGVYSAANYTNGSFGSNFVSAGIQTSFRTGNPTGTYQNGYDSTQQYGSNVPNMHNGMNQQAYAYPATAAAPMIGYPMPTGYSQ
# Sequence of UniProt Q8N6R0 (Q8N6R0 whole entry, looked up): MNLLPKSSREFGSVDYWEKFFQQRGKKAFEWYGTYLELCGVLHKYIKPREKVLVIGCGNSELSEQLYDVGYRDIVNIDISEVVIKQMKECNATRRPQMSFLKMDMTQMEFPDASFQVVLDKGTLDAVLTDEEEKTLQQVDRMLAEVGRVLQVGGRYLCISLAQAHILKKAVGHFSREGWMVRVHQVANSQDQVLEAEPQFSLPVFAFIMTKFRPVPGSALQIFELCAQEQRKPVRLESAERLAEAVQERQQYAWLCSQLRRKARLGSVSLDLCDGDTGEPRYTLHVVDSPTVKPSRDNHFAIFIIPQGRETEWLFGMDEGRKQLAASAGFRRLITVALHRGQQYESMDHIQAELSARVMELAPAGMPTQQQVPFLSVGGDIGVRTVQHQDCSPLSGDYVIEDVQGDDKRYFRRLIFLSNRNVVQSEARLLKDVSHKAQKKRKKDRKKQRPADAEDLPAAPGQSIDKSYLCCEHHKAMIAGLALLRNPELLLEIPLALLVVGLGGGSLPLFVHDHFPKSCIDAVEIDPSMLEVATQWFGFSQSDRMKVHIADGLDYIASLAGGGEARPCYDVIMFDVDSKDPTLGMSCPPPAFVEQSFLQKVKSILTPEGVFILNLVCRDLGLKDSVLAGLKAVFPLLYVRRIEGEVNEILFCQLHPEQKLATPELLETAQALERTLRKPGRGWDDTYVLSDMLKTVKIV
# Sequence of UniProt Q8TAG9 (Q8TAG9 whole entry, looked up): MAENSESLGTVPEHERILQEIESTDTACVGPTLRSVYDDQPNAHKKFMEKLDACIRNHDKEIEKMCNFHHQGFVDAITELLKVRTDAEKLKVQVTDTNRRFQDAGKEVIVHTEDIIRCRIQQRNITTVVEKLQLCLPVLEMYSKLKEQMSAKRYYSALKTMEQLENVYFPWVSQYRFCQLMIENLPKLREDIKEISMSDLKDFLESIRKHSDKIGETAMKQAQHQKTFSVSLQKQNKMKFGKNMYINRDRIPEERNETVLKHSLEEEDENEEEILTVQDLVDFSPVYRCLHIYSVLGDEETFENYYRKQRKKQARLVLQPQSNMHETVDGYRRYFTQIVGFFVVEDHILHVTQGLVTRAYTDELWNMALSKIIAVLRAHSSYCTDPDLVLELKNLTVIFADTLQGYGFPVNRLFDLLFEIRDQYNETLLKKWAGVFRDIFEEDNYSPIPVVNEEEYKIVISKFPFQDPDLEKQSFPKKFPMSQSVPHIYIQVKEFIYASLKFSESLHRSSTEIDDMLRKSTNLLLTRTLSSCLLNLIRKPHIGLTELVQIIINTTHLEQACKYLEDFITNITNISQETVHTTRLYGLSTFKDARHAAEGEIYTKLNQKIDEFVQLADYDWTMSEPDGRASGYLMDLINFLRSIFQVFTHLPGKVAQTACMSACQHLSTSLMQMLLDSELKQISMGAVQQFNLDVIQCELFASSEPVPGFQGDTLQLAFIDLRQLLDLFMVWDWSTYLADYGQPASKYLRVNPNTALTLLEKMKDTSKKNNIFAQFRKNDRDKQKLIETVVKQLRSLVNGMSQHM
# Sequence of UniProt O75071 (O75071 whole entry, looked up): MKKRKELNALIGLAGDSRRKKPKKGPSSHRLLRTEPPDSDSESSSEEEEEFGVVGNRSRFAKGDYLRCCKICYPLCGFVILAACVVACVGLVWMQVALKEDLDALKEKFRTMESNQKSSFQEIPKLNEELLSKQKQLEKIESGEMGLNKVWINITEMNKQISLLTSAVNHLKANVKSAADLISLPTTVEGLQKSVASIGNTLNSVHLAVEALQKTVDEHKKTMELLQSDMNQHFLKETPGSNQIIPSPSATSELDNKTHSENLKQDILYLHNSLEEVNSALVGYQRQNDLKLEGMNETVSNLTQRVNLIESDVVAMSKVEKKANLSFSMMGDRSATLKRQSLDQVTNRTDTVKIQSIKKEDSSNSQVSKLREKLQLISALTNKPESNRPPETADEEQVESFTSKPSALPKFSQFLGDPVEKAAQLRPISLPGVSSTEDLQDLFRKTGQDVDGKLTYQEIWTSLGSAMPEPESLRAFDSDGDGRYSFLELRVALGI
# Sequence of UniProt Q9H467 (Q9H467 whole entry, looked up): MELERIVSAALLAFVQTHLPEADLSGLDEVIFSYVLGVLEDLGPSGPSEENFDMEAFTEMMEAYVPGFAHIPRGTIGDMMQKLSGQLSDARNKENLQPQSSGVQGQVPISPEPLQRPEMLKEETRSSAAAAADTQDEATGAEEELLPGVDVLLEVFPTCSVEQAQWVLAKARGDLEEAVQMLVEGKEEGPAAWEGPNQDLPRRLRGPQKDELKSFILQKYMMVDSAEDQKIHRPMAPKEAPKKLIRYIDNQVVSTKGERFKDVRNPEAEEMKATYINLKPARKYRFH
# Sequence of UniProt P49366 (P49366 whole entry, looked up): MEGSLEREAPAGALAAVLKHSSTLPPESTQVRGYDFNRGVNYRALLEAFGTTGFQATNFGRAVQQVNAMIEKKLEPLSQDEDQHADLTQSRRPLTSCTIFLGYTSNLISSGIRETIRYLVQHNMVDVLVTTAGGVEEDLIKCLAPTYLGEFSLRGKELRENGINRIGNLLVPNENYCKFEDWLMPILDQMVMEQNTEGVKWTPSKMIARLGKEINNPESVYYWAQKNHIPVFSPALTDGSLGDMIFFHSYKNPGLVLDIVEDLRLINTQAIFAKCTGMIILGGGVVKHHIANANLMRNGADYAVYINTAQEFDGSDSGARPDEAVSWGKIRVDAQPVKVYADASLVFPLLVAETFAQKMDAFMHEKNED
Target,log2 fold change (bafetinib),log2 fold change [1],log2 fold change (nilotinib),log2 fold change [2],log2 fold change (dasatinib),log2 fold change [3],log2 fold change [4],log2 fold change [5],log2 fold change (tipifarnib),log2 fold change (mubritinib)
DDX39A (UniProt O00148),0.001,0.014,-0.017,-0.278 (active),-0.134,-0.218,-0.018,-0.007,0.079,-0.182
F5 (UniProt P12259),-0.076,-0.02,0.021,0.019,0.05,0.023,0.072,0.111,0.153,-0.089
DDOST (UniProt P39656),-0.035,-0.001,-0.005,0.033,0.016,-0.039,-0.04,0,0.047,-0.022
ERLIN1 (UniProt O75477),0.041,0.094,-0.153,0.032,-0.031,0.004,-0.11,0.002,0.026,-0.053
EIF4G1 isoform 8 (UniProt Q04637),-0.002,0.046,-0.223,-0.11,-0.157,-0.17,-0.155,-0.117,-0.083,-0.071
DHCR7 (UniProt Q9UBM7),0.428 (active),-0.005,-0.282,-0.005,-0.109,0.05,0.257,-0.016,-0.167,0.166
EEA1 (UniProt Q15075),-0.043,-0.021,0.013,0,0.061,0.004,-0.015,0.028,0.007,0.041
CUEDC2 (UniProt Q9H467),-0.072,0.003,-0.006,-0.045,0.049,-0.055,0.02,-0.009,0.028,0.042
DNAJB1 (UniProt P25685),-0.026,0.013,-0.042,-0.058,-0.064,0.026,0.035,0.02,-0.026,0.01
DDX5 (UniProt P17844),0.272,0.018,0.166,-0.092,-0.19,0.076,0.029,0.046,-0.155,0.326
DHRS3 (UniProt O75911),0.027,0.017,0.101,-0.031,0.188,-0.025,0.323 (active),0.164,0.012,0.081
FAAP100 (UniProt Q0VG06),0.201,0.043,-0.032,-0.005,0.035,-0.039,-0.005,0.101,0.1,0
EDEM2 (UniProt Q9BV94),0.094,0,-0.096,0.003,0.114,-0.011,-0.046,0,0.15,-0.117
DHPS (UniProt P49366),0.026,-0.057,0.035,0.001,0.014,0.004,0.008,-0.005,-0.047,0.061
ERCC6 (UniProt Q03468),-0.775 (active),-0.016,0.041,-0.087,-0.043,-0.021,0.129,-0.094,0.019,0.059
EFCAB14 (UniProt O75071),-0.008,-0.056,0.084,0.011,0.075,0.003,-0.123,-0.048,-0.062,0.081
DHFR (UniProt P00374),0.191,0.026,0.185,-0.022,-0.187,0.076,0,0.182,0.177,-0.225
DAB2 (UniProt P98082),-0.041,0.085,-0.152,0.002,-0.178,-0.098,0.01,-0.007,-0.042,-0.024
DYRK1A isoform 2 (UniProt Q13627),-0.073,0.02,-0.005,-0.056,-0.098,-0.047,0.021,-0.046,-0.042,0.034
DNAJB12 (UniProt Q9NXW2),-0.057,0.007,-0.158,0.041,-0.068,0.015,-0.04,-0.039,0.016,0.01
CTU1 (UniProt Q7Z7A3),-0.024,0.067,-0.062,-0.03,-0.145,-0.03,0.035,0.02,-0.043,0.067
DHX36 (UniProt Q9H2U1),0.065,0.015,-0.066,0.052,-0.01,0.045,-0.076,-0.059,0.002,-0.128
DMXL1 (UniProt Q9Y485),-0.14,-0.034,-0.002,0.018,-0.099,-0.012,0.021,0.021,-0.035,-0.053
DCAF13 (UniProt Q9NV06),0.178,0,0.006,0.102,0.077,-0.05,-0.249,-0.173,0.193,-0.106
DOHH (UniProt Q9BU89),0.653 (active),0.008,0.035,-0.169,0.013,-0.054,-0.089,0.022,0.014,0.03
EEF1AKNMT (UniProt Q8N6R0),0.067,-0.008,-0.02,-0.062,-0.118,0.084,-0.031,0.003,-0.154,0.089
EXOC6 (UniProt Q8TAG9),-0.013,0.036,-0.013,-0.196,-0.22,-0.013,0.042,0.028,-0.076,0.07
FAM50A (UniProt Q14320),-0.035,-0.045,-0.016,-0.096,-0.134,0.029,-0.021,0.044,-0.031,0.083
EHD2 (UniProt Q9NZN4),-0.051,0.008,-0.062,0.01,-0.112,0.003,0.012,-0.031,-0.028,-0.061
